Assay results: the supplement of paper PMC10849652
About 7,900 targets were measured; listed, in parts, are those with a hit and a random draw of the rest. About 0.6% of all pairs of compound and target were hits.

Key:
Assay in all cases: log2 fold change, soluble protein after heating vs DMSO (PISA); higher = thermal stabilisation; K562 cells, 10 uM, 30 min; active = over 0.2 and 3.5 SD of the protein, either way, in both replicates (recomputed)
[1] = compound: CC[C@@H]1C(=O)N(C)c2cnc(Nc3ccc(C(=O)NC4CCN(C)CC4)cc3OC)nc2N1C1CCCC1
Summary of the method: (§1)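 Soluble protein was defined as the supernatant after 21,000xg for 90 min. It came from K562 cells at 2×10^6 cells/mL given 10 μM compound for 30 min, heated in aliquots for 3 min across 48°C-58°C, pooled, and extracted in PBS with 0.5% NP-40 at 4°C, and was quantified by TMTpro 16plex LC-MS/MS with equalised channel sums. Thermal stability against control samples, from duplicates, is reported as log2 fold change.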

[2] = compound: CC[C@@H]1C(=O)N(C)c2cnc(Nc3ccc(C(=O)N[C@H]4CC[C@H](N5CCN(CC6CC6)CC5)CC4)cc3OC)nc2N1C(C)C [volasertib]
Summary of the method: as §1

[3] = compound: CC[C@H](C)N1C=C(C2=C(C=C(C=C21)C3=CN=C(C=C3)N4CCNCC4)C(=O)NCC5=C(C=C(NC5=O)C)C)C
Summary of the method: as §1

[4] = compound: CC[C@H](C)[C@@H](C(=O)N[C@@H]([C@@H](C)O)C(=O)N[C@@H](CC(C)C)C(=O)[C@]1(CO1)C)NC(=O)[C@H]([C@@H](C)CC)N(C)C(=O)C [epoxomicin]
Summary of the method: as §1

[5] = compound: CCn1c(C(=O)N(C2CC2)C2CC2)cc2c3c(ncn3C)c(Nc3cc(C)n(C)n3)nc21
Summary of the method: as §1

[6] = compound: CCn1cc(-c2ccnc3[nH]c(-c4cccc(CN(C)C)c4)cc23)c(-c2ccc(NC(=O)N(C)C)cc2)n1
Summary of the method: as §1

[7] = compound: CN(C)CC(=O)Nc1ccc2[nH]c(=O)c3ccccc3c2c1
Summary of the method: as §1

[8] = compound: CN(CCOC1=CC=C(C=C1)C[C@H]2C(=O)NC(=O)S2)C3=CC=CC=N3 (racemic) [rosiglitazone]
Summary of the method: as §1

[9] = compound: CN1C2=C(C3=C1C(=O)N(N=C3)CC4=CC(=CC=C4)N)SC(=C2)S(=O)C
Summary of the method: as §1

[10] = compound: CN1CCC(CNc2ccc3ncc(-c4cccc(OC(F)(F)F)c4)n3n2)CC1
Summary of the method: as §1

[11] = compound: CN1CCN(CCOc2cc(OC3CCOCC3)c3c(Nc4c(Cl)ccc5c4OCO5)ncnc3c2)CC1 [saracatinib]
Summary of the method: as §1

[12] = compound: CN1CCN(c2nc(C3=C(c4c[nH]c5ccccc45)C(=O)NC3=O)c3ccccc3n2)CC1 [sotrastaurin]
Summary of the method: as §1

[13] = compound: CN1CC[C@H](c2c(O)cc(O)c3c(=O)cc(-c4ccccc4Cl)oc23)[C@H](O)C1 [alvocidib]
Summary of the method: as §1

[14] = compound: CN1CCc2c(c3ccccc3n2Cc2ccc(C(=O)NO)cc2)C1 [Tubastatin A]
Summary of the method: as §1

[15] = compound: CNC(=O)C1=CC=CC=C1NC2=NC(=NC=C2Cl)NC3=C(C=C(C=C3)N4CCOCC4)OC
Summary of the method: as §1

[16] = compound: CNC(=O)c1ccc(Nc2ncc(C(F)(F)F)c(NCc3nccnc3N(C)S(C)(=O)=O)n2)cc1 [defactinib]
Summary of the method: as §1

[17] = compound: CNCc1ccc(-c2[nH]c3cc(F)cc4c3c2CCNC4=O)cc1 [rucaparib]
Summary of the method: as §1

[18] = compound: CNc1nc(-c2ccc3c(N)n[nH]c3c2)cc(N2C[C@@H](C(=O)NC3CCCCC3)CC[C@H]2C)n1
Summary of the method: as §1

[19] = compound: COC(=O)N[C@@H](C)CNc1nccc(-c2cn(C(C)C)nc2-c2cc(Cl)cc(NS(C)(=O)=O)c2F)n1 [encorafenib]
Summary of the method: as §1

[20] = compound: COC(=O)[C@H](CCSC)NC(=O)C1=C(C=C(C=C1)NC[C@H](CS)N)C2=CC=CC=C2
Summary of the method: as §1

Measured: log2 fold change

CNOT2 (UniProt Q9NZN8)
Sequence of UniProt Q9NZN8 (Q9NZN8 whole entry, looked up): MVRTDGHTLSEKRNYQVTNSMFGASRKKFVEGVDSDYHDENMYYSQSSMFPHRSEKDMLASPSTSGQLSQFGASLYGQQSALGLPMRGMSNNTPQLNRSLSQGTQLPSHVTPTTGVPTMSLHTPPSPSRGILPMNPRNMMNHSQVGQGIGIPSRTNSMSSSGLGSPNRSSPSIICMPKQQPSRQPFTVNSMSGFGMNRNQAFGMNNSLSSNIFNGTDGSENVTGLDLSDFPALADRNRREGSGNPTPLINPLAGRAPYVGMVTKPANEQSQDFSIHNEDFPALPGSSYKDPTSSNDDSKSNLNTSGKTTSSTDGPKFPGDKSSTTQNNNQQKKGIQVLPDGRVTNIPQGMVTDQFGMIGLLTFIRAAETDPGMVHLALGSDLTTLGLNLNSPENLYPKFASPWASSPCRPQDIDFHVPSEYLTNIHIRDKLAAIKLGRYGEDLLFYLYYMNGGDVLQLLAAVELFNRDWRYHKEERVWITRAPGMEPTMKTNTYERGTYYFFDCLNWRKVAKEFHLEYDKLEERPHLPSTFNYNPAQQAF
inactive: [1] -0.035 | [2] -0.168 | [3] 0.021 | [4] -0.034 | [5] -0.05 | [6] 0.085 | [7] 0.015 | [8] 0.007 | [9] 0.062 | [10] -0.027 | [11] -0.044 | [12] 0.007 | [13] -0.071 | [14] -0.005 | [15] -0.006 | [16] -0.024 | [17] 0.052 | [18] 0 | [19] 0.012 | [20] -0.021

COASY isoform 2 (UniProt Q13057)
Sequence of UniProt Q13057 (Q13057 whole entry, looked up): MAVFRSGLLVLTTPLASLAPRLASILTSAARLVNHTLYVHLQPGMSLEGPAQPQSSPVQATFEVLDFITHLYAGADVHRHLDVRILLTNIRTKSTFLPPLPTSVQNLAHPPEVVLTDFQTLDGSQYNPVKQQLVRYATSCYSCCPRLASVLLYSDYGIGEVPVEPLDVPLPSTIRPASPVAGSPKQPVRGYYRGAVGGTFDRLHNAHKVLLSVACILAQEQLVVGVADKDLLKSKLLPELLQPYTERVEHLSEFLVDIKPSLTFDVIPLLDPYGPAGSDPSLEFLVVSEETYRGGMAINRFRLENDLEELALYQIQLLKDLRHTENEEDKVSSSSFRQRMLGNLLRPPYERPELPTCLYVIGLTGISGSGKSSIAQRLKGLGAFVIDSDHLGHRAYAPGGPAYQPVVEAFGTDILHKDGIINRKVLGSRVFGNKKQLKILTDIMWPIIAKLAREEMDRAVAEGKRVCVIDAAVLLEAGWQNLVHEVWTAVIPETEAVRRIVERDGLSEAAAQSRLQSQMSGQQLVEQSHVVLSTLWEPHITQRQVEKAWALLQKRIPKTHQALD
active: [2] -0.266
inactive: [1] -0.068 | [3] 0.027 | [4] -0.013 | [5] 0.061 | [6] -0.052 | [7] 0.038 | [8] 0.017 | [9] -0.08 | [10] -0.132 | [11] 0.003 | [12] -0.001 | [13] -0.12 | [14] -0.001 | [15] 0.035 | [16] -0.065 | [17] 0.011 | [18] -0.03 | [19] 0.034 | [20] -0.029

CCNT1 (UniProt O60563)
Sequence of UniProt O60563 (O60563 whole entry, looked up): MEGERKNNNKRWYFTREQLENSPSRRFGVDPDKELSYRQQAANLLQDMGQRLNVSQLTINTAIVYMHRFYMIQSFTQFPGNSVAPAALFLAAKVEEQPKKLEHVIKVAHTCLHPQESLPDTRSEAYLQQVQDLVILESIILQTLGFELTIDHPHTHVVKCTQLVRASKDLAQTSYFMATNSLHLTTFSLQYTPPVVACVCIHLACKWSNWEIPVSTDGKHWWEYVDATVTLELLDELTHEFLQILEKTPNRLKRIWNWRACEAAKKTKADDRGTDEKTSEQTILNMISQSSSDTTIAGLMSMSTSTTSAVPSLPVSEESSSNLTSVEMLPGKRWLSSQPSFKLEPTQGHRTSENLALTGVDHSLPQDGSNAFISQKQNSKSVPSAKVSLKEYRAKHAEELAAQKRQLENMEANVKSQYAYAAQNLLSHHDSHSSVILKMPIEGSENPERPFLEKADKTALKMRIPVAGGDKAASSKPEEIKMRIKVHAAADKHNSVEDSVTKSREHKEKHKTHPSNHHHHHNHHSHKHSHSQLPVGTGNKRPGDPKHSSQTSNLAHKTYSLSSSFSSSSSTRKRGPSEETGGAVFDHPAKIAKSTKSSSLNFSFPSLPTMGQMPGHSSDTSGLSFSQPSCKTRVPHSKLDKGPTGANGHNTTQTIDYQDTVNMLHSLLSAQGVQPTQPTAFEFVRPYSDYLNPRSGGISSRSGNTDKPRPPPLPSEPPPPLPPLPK
inactive: [1] 0.023 | [2] -0.085 | [3] 0.069 | [4] -0.063 | [5] 0.028 | [6] 0.035 | [7] -0.055 | [8] -0.024 | [9] 0.132 | [10] -0.036 | [11] -0.005 | [12] -0.173 | [13] -0.221 | [14] 0.075 | [15] -0.086 | [16] -0.213 | [17] 0.044 | [18] 0.043 | [19] 0.163 | [20] 0.002

CPQ (UniProt Q9Y646)
Sequence of UniProt Q9Y646 (Q9Y646 whole entry, looked up): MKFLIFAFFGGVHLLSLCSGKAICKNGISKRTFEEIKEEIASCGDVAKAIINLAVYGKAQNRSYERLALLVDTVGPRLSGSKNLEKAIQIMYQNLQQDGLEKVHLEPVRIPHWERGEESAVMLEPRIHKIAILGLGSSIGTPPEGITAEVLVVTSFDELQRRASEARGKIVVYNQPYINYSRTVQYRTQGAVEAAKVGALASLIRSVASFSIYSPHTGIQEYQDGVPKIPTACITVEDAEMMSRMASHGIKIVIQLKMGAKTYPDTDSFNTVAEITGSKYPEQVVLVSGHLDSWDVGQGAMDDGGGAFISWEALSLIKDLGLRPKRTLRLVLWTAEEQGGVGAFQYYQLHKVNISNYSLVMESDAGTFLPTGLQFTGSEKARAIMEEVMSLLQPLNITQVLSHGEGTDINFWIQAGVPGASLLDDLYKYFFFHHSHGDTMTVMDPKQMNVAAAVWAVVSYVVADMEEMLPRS
inactive: [1] -0.144 | [3] -0.036 | [4] 0.062 | [5] -0.011 | [6] -0.039 | [7] -0.021 | [8] -0.006 | [9] 0.032 | [10] -0.035 | [11] 0.039 | [12] -0.012 | [13] 0.045 | [14] 0.02 | [15] -0.049 | [16] -0.035 | [17] -0.042 | [18] -0.031 | [19] 0.008 | [20] 0.006
active: [2] -0.27

CCZ1 (UniProt P86791)
Sequence of UniProt P86791 (P86791 whole entry, looked up): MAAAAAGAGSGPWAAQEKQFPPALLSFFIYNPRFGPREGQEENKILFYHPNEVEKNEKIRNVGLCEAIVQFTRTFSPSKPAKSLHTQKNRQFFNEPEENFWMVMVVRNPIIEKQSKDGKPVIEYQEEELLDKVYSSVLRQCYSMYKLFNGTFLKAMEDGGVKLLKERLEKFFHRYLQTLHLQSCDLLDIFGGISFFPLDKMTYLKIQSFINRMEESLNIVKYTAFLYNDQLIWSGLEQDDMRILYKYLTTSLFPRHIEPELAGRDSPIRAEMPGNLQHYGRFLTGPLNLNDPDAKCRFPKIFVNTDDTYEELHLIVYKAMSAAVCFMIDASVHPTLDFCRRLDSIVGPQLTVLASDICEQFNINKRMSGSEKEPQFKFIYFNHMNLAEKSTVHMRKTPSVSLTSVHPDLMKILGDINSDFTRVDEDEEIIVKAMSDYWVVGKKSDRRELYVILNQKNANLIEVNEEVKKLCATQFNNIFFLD
inactive: [1] -0.199 | [2] -0.113 | [3] -0.005 | [4] 0.013 | [5] -0.011 | [6] 0.028 | [7] -0.002 | [8] 0.025 | [9] -0.002 | [11] 0.079 | [12] -0.003 | [13] -0.052 | [14] -0.016 | [15] 0.012 | [16] -0.018 | [17] -0.006 | [18] -0.025 | [19] -0.01 | [20] -0.019
active: [10] -0.256

CASP8 isoform 9 (UniProt Q14790)
Sequence of UniProt Q14790 (Q14790 whole entry, looked up): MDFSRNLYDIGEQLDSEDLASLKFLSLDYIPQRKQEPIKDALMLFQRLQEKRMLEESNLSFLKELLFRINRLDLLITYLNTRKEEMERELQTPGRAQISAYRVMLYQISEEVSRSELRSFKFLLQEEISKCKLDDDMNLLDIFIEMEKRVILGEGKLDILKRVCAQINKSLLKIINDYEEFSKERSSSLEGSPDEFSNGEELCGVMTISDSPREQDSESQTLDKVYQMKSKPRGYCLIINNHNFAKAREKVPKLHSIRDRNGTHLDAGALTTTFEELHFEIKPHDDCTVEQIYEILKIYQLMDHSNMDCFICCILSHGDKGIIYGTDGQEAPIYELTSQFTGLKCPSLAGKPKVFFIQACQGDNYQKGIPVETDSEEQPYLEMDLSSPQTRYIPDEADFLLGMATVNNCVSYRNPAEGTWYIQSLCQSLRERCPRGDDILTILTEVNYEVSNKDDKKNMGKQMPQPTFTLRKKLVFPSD
inactive: [1] 0.025 | [3] 0.065 | [4] 0.052 | [5] 0.025 | [6] -0.019 | [7] 0 | [8] -0.034 | [9] -0.026 | [10] -0.082 | [11] -0.032 | [12] -0.019 | [14] 0.115 | [15] 0.053 | [16] -0.1 | [17] 0.011 | [18] 0.04 | [19] 0.044 | [20] 0.037
active: [2] -0.489

COCH (UniProt O43405)
Sequence of UniProt O43405 (O43405 whole entry, looked up): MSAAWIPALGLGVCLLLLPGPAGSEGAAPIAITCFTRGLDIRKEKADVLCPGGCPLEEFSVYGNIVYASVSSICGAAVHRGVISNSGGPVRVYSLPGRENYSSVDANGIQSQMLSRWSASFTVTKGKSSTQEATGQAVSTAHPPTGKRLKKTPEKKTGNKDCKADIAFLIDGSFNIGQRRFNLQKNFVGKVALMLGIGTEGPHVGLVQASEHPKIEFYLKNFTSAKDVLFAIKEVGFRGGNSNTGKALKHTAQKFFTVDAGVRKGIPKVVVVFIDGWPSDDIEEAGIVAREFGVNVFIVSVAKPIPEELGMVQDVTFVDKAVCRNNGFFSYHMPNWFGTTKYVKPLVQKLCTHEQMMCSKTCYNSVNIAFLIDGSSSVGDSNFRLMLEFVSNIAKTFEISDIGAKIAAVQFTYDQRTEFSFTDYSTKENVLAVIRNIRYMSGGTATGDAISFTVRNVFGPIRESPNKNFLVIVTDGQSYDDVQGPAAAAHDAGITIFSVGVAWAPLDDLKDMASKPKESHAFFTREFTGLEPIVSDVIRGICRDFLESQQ
inactive: [1] 0.117 | [2] -0.08 | [3] -0.065 | [4] -0.153 | [5] 0.054 | [6] 0.075 | [7] -0.127 | [8] -0.056 | [9] 0.007 | [10] 0.076 | [11] 0.126 | [12] 0.01 | [13] 0.029 | [14] -0.036 | [15] 0.031 | [16] 0.1 | [17] 0.011 | [18] -0.139 | [19] -0.074 | [20] 0.05

CFAP36 isoform 2 (UniProt Q96G28)
Sequence of UniProt Q96G28 (Q96G28 whole entry, looked up): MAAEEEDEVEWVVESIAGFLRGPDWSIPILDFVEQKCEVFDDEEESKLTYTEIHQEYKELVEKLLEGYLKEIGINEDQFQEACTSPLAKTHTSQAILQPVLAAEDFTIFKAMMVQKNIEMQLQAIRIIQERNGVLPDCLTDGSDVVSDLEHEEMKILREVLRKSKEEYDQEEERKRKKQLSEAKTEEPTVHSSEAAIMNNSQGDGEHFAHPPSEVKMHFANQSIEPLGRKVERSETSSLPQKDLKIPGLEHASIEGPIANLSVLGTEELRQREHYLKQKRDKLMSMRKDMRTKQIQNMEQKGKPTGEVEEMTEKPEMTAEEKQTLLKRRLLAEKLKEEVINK
active: [2] -0.433
inactive: [1] -0.159 | [4] -0.017 | [5] 0.077 | [6] 0.048 | [7] 0.005 | [8] 0.06 | [9] 0.051 | [10] -0.049 | [11] -0.01 | [12] -0.023 | [13] -0.132 | [14] 0.116 | [15] 0.1 | [16] 0.13 | [17] 0.064 | [18] -0.058 | [19] 0.053 | [20] 0.05
